In experiment [1] the test system is TRPC4 beta (transient receptor potential cation channel C4), mouse. Briefly: activators of mouse TRPC4 channel, confirmation, cell-based, Fluo4 calcium, HEK293 TRPC4beta/mu-opioid, duplicates, 10 µM (AID 2426;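 active = fluorescence ratio normalized to control raised more than 50% in primary screen plus both repeat runs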;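 for activation: percent rise of integrated ratio over buffer wells lacking compound which define 0%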). As to conditions: Fluo4 calcium fluorescence, at 10 µM; hits give high values.
The test system of experiment [2] is transient receptor potential cation channel C4 beta (TRPC4), mouse. In words: activators of mouse TRPC4 channel, confirmation, cell-based, second round, Fluo4, HEK293 TRPC4beta/mu-opioid, 1 µM (AID 2461;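 active = primary screen active and over 50% activation in each of two duplicate runs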;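 for activation: 0% = wells without test compound as baseline of integrated fluorescence ratio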). As to conditions: Fluo4 calcium fluorescence, at 1 µM; hits give high values.
Experiment [3] deals with TRPC4 (transient receptor potential cation channel C4 beta), mouse. In words: positive allosteric modulators of mouse TRPC4, confirmation, cell-based, second round, Fluo-4, HEK293 TRPC4beta/mu-opioid, 1 µM (AID 2554;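 active = primary screen hit whose fluorescence ratio, in both repeats, exceeds the weak agonist control mean by 3 SD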). As to conditions: DAMGO EC20, Fluo-4 calcium flux, at 1 µM; hits give high values. For orientation: A change in cytosolic calcium serves as a functional read-out for many receptors and channels.

For experiment [4], the system named is TRPC4 beta (transient receptor potential cation channel C4), mouse. In words: positive allosteric modulators of mouse TRPC4, confirmation, cell-based, Fluo-4, HEK293 TRPC4beta/mu-opioid (AID 2555;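 active = primary screen hit whose calcium fluorescence ratio, in both repeats, exceeds the weak agonist control mean by 3 SD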). To be noted: DAMGO EC20, Fluo-4 calcium flux, at 10 µM; hits give high values.
For experiment [5], the target named is Short transient receptor potential channel 4 (Mus musculus) (UniProt Q9QUQ5). Briefly: inhibitors of mouse TRPC4 channel, confirmation, cell-based, Fluo4, HEK293 TRPC4beta/mu-opioid (AID 2636;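 active = calcium signal cut by more than 3 SD below the full-agonist control yet still positive, in both repeats and the earlier primary screen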). As to conditions: DAMGO, Fluo4 calcium flux, at 10 µM; hits give high values.
Experiment [6] shares this target. Briefly: inhibitors of mouse TRPC4 channel, confirmation, cell-based, second round, Fluo4, HEK293 TRPC4beta/mu-opioid, 1 µM (AID 2637;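 active = calcium signal ratio cut to more than 3 SD under the fully stimulated control mean yet still positive, in both repeats and the primary screen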). As to conditions: Fluo4 calcium flux, DAMGO, at 1 µM; hits give high values.
Experiment [7] has the same target. Briefly: TRPC4 positive allosteric modulators, dose response, cell-based, HEK293 TRPC4/mu-opioid, Fluo-4 calcium, EC20 DAMGO (AID 434941;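 active = earlier screen potentiator hit that boosts the TRPC4 ion channel at some dose, with a dose response; inactive = no potentiation, no dose response, or not a prior hit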;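 note: calcium entry triggered by an EC20 dose of DAMGO at the co-expressed mu-opioid receptor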).
For experiment [8] the target is unchanged. In words: mouse TRPC4 channel inhibitors, dose response, cell-based, HEK293 TRPC4/mu-opioid, Fluo-4 calcium (AID 434942;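 active = primary screen inhibitor hit that blocks the TRPC4 channel at some tested dose, yielding a dose curve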).
For experiment [9], the target named is Short transient receptor potential channel 6 (Mus musculus) (UniProt Q61143). Briefly: inhibition of mouse TRPC6 channel, confirmation, selectivity assay for TRPC4 inhibitor project, cell-based, HEK293, membrane potential dye, duplicate (AID 434948;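 active = active in primary screen and both duplicates, each dropping signal beyond three positive-control SD with fluorescence still positive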). As to conditions: HEK293 TRPC6, membrane potential dye fluorescence, at 10 µM, stimulated with maximal-effect acetylcholine; hits give high values.

For experiment [10] the target is unchanged. Briefly: activation of mouse TRPC6 channel, confirmation, selectivity assay for TRPC4 activator project, cell-based, HEK293, membrane potential dye, duplicate (AID 434950).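 For activation: 0% = buffer only wells and 100% = acetylcholine maximal-effect wells.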 As to conditions: HEK293 TRPC6, membrane potential fluorescence, at 10 µM; hits give high values.
The target is the same in experiment [11]. In words: TRPC6 potentiation by TRPC4 potentiator hits, confirmation, selectivity assay for TRPC4 potentiator project, HEK293 cells, membrane potential dye, duplicate (AID 434952;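 active = compound raising the membrane signal above positive-control mean plus 3 SD in both repeats, and a primary screen hit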). As to conditions: HEK293 TRPC6, membrane potential dye fluorescence, at 10 µM, maximal acetylcholine added after compound; hits give high values.
In experiment [12] the target is Short transient receptor potential channel 4 (Mus musculus) (UniProt Q9QUQ5). In words: calcium flux activators in TRPC4/5HT1a cells, counter-screen for TRPC4 activator project, cell-based, second counter screen, HEK293 TRPC4/5HT1a, Fluo-4 (AID 434977;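 active = calcium signal rise above buffer-control mean plus 5 SD in both duplicates, and also a hit in the primary screen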;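 for activation: plate controls were assay buffer for no effect and maximal serotonin response for full effect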). As to conditions: Fluo-4 calcium flux, at 10 µM; hits give high values.
Experiment [13] is described as follows: calcium flux inhibitors in TRPC4/5HT1a cells, confirmation, counter-screen for TRPC4 inhibitor project, cell-based, second counter screen, HEK293 TRPC4/5HT1a, Fluo-4 (AID 434978;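 active = primary screen active whose calcium signal fell more than 3 SD beyond the full-serotonin control mean in both duplicate plates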;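 note: serotonin given first at submaximal then at maximal dose after compound preincubation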). To be noted: Fluo-4 calcium flux, at 10 µM, serotonin added to trigger calcium flux; hits give high values.
Experiment [14] has as its system TRPC4 (mouse), co-expressed with 5HT1a in HEK293. Briefly: calcium flux potentiators in TRPC4/5HT1a cells, confirmation, counter-screen for TRPC4 potentiator project, cell-based, second counter screen, HEK293 TRPC4/5HT1a, Fluo-4 (AID 434979;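 active = signal rise over 3 SD above mean of control wells given weak agonist, in both repeats and first screen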). To be noted: Fluo-4 calcium flux, at 10 µM, serotonin added at its EC20 dose; hits give high values.
Experiment [15] can be described thus: calcium flux activation in mu-opioid HEK293 cells, confirmation, counter-screen for TRPC4 activator project, cell-based, HEK293 mu-opioid receptor line (AID 449723;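 active = hit in primary screen, with calcium signal over 5 SD above buffer well mean in both duplicates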;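 note: counter screen cells carry the mu-opioid receptor alone and lack TRPC4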). To be noted: Fluo-4 calcium fluorescence, at 10 µM; hits give high values.
The nature of experiment [16]: calcium flux enhancement in mu-opioid HEK293 cells, confirmation, counter-screen for TRPC4 allosteric potentiator project, cell-based, HEK293 mu-opioid receptor line (AID 449724;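 active = calcium signal rise more than 3 SD above the low-dose agonist control mean, in both duplicate plates and the primary screen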;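 note: HEK293 cells carrying mu-opioid receptor only with no TRPC4 channel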). To be noted: Fluo-4 calcium flux, at 10 µM, compound added before EC20 DAMGO stimulus; hits give high values.

The structures appear in SMILES notation. For part of these data: Measured potencies and affinities stand elsewhere. The source made the active and inactive calls.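 Rule for the calls, unless noted: active = membrane potential signal rise above negative control mean plus 3 SD in both duplicates, also active in the earlier TRPC4 screen; inactive = the rest.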

Chain of Short transient receptor potential channel 6 (Mus musculus) (Q61143 whole entry, looked up): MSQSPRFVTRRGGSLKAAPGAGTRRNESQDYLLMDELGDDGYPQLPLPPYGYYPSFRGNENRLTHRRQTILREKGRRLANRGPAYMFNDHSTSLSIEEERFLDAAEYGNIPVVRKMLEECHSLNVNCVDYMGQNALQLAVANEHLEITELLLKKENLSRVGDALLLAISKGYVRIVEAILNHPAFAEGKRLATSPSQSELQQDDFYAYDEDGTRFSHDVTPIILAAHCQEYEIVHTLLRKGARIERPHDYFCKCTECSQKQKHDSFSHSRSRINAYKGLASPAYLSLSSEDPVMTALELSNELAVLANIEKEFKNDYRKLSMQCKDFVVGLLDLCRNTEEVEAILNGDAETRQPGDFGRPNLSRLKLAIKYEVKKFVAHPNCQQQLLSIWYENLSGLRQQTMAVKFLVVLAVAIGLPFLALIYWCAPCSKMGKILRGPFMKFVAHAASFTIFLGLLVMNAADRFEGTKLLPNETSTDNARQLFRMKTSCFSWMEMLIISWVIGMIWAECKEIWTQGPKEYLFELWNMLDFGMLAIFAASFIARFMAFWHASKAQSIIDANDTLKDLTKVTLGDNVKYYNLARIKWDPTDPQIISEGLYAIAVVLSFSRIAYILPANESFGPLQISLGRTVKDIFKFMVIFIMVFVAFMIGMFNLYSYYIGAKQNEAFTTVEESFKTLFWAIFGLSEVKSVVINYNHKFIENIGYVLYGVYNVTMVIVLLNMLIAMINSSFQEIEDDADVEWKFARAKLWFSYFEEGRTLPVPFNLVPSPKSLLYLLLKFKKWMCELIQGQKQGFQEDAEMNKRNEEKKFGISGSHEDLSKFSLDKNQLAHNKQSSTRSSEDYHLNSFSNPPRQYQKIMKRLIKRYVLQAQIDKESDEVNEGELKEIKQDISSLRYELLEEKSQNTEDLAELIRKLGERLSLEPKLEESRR
Chain of Short transient receptor potential channel 4 (Mus musculus) (Q9QUQ5 whole entry, looked up): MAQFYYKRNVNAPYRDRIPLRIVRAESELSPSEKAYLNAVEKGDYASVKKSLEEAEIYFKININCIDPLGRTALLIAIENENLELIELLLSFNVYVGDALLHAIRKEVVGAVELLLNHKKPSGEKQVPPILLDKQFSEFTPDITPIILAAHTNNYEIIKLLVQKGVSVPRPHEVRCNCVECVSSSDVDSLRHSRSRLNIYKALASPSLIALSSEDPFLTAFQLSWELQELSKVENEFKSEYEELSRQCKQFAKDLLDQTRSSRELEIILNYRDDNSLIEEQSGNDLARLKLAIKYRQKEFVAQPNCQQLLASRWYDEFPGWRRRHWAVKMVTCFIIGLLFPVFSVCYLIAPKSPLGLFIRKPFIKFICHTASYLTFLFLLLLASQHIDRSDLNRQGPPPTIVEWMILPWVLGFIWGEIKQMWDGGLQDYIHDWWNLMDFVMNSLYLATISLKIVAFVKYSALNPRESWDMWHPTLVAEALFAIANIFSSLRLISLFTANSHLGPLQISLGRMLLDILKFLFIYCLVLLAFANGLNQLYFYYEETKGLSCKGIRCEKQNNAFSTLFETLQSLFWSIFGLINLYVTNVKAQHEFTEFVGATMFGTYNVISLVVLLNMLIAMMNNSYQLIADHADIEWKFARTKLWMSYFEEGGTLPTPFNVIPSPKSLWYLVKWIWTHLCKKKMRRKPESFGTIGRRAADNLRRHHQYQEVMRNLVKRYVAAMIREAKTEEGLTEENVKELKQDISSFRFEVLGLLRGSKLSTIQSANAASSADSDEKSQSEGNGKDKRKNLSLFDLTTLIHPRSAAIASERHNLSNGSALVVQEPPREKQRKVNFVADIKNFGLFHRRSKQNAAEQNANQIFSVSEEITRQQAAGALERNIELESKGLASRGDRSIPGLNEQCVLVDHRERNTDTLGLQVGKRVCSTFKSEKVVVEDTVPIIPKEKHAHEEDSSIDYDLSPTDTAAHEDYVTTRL

As for `Fc1ccc(NC(=S)NCCc2ccccn2)cc1`, the activation is 199% (active) in experiment [1], 60% (active) in experiment [2] and 88% (active) in experiment [12]. Further, the outcome in experiment [3], in [4], in [5], in experiment [6], in experiment [7] and in [8] was inactive. Further, the outcome in experiment [9], in [10], in experiment [11], in [13], in experiment [14] and in experiment [15] was inactive. Moreover, in experiment [16], the outcome was inactive.
Take `CCC1CCCCN1S(=O)(=O)c1ccc(C(=O)N(CCCN(C)C)c2nc3cc4c(cc3s2)OCO4)cc1` (stereo not given): the activation in experiment [1] was 191% (active); in experiment [12] it was 23.1% (active). For the same molecule, the result in experiment [2], in [3], in experiment [4], in [5], in experiment [6] and in [7] was inactive. The outcome in [8], in [9], in experiment [10], in [11], in [13] and in [14] was inactive. The outcome in experiment [15] and in experiment [16] was inactive.
As to `NC1=NC2(CCN(Cc3ccccc3)CC2)n2c(nc3ccccc32)N1`, the activation in [1] is 54% (active). Moreover, the outcome in experiment [2], in experiment [3], in experiment [4], in experiment [5], in experiment [6] and in experiment [7] was inactive. In addition, the result in experiment [8], in experiment [9], in [10], in [11], in [12] and in experiment [13] was inactive. Also, the outcome in experiment [14], in experiment [15] and in experiment [16] was inactive.
As for `CC(CN1CCCC(C(N)=O)C1)c1ccccc1` (stereo not given), the activation in [1] is 147% (active); in [2], 65% (active); in experiment [10] it was 30.5% (active); in experiment [12], 42% (active). Further, the outcome in experiment [3], in experiment [4], in [5], in experiment [6], in [7] and in experiment [8] was inactive. Moreover, the result in experiment [9], in [11], in experiment [13], in experiment [14], in experiment [15] and in experiment [16] was inactive.
Regarding `CN(C)C(CNC(=O)c1ccc2nc[nH]c2c1)c1ccccc1` (stereo not given), the activation in experiment [1] is 145% (active). For the same molecule, the result in [2], in experiment [3], in [4], in [5], in experiment [6] and in experiment [7] was inactive. In addition, the result in [8], in experiment [9], in experiment [10], in experiment [11], in experiment [12] and in [13] was inactive. Also, the result in experiment [14], in experiment [15] and in experiment [16] was inactive.
In the case of `COc1ccc(/C=N/NC(=O)C2COc3ccccc3O2)cc1OC` (stereo not given), the activation is 114% (active) in experiment [1], 59% (active) in experiment [2], 45% (active) in experiment [10] and 52.1% (active) in experiment [12]. The outcome in experiment [3], in experiment [4], in experiment [5], in [6], in [7] and in experiment [8] was inactive. The outcome in experiment [9], in experiment [11], in [13], in experiment [14], in experiment [15] and in experiment [16] was inactive.
Turning to `COc1ccc(C(CNC(=O)Cc2ccc(-c3ccccc3)cc2)N(C)C)cc1` (stereo not given), the activation in experiment [1] is 192% (active); in [2], 112% (active); in experiment [10] it was 56% (active). Also, the outcome in [3], in [4], in experiment [5], in experiment [6], in experiment [7] and in [8] was inactive. The molecule was classed as inactive in [9], in experiment [11], in experiment [12], in experiment [13], in [14] and in [15]. For the same molecule, in experiment [16], the outcome was inactive.
Regarding `COCCCn1c(N)c(-c2nc3ccccc3n2C)c2nc3ccccc3nc21`, the outcome in experiment [1], in experiment [2], in experiment [3], in experiment [4], in experiment [5] and in [6] was inactive. Further, the outcome in experiment [7], in [8], in experiment [9], in [11], in experiment [13] and in experiment [14] was inactive. The outcome in experiment [16] was inactive. In addition, the values for the activation in experiment [10], in experiment [12] and in experiment [15] were 137% (active), 27.5% (active) and 16.7% (active), respectively.
Take `S=C(NCCc1ccccn1)NC1CCCCC1`: the activation is 97% (active) in experiment [1], 24.5% (active) in experiment [10] and 28.1% (active) in experiment [12]. Also, the outcome in experiment [2], in [3], in experiment [4], in experiment [5], in [6] and in experiment [7] was inactive. Moreover, the outcome in experiment [8], in [9], in [11], in experiment [13], in experiment [14] and in [15] was inactive. Further, the result in experiment [16] was inactive.
On to `CCOC(=O)C1(CC2CCCCO2)CCN(Cc2cc(F)ccc2-n2cccn2)CC1` (stereo not given), for which the result in experiment [1], in experiment [2], in experiment [3], in experiment [4], in experiment [5] and in [6] was inactive. Besides, the outcome in experiment [7], in experiment [8], in [9], in [11], in experiment [12] and in experiment [13] was inactive. Moreover, the result in experiment [14], in experiment [15] and in [16] was inactive. The activation in experiment [10] is 76.5% (active).
Regarding `COc1ccc(C)c(NC(=O)NCCc2cnc[nH]2)c1`, the activation is 152% (active) in experiment [1], 33% (active) in [10] and 56.4% (active) in experiment [12]. Moreover, the outcome in experiment [2], in [3], in [4], in [5], in [6] and in [7] was inactive. Moreover, the outcome in experiment [8], in experiment [9], in experiment [11], in experiment [13], in experiment [14] and in experiment [15] was inactive. In addition, the result in [16] was inactive.
For the molecule `COc1ccc(C(CNC(=O)c2cccc(NS(=O)(=O)c3ccc(Br)cc3)c2)N(C)C)cc1` (stereo not given), the activation was 253% (active) in experiment [1], 83% (active) in experiment [2], 35% (active) in [10] and 29.9% (active) in [12]. The outcome in experiment [3], in [4], in experiment [5], in experiment [6], in experiment [7] and in [8] was inactive. For the same molecule, the outcome in [9], in [11], in experiment [13], in [14], in experiment [15] and in experiment [16] was inactive.
For `CCCCN(CC)CCNC(=O)Cn1cc2c(n1)-c1c(oc(C(=O)N3CCCC3)c1C)CC2`, the activation was 65% (active) in experiment [1], 34% (active) in [10] and 18.6% (active) in experiment [12]. In addition, the outcome in experiment [2], in experiment [3], in [4], in [5], in experiment [6] and in [7] was inactive. In addition, the result in experiment [8], in experiment [9], in experiment [11], in experiment [13], in [14] and in [15] was inactive. Also, the outcome in experiment [16] was inactive.
Regarding `CCn1c(N2CCN(C(=S)NCC(C)C)CC2)nc2ccccc21`, the activation in [1] was 98% (active); in experiment [10], 39.5% (active); in [12] it was 27.9% (active). The outcome in experiment [2], in [3], in experiment [4], in experiment [5], in [6] and in experiment [7] was inactive. The outcome in experiment [8], in experiment [9], in [11], in experiment [13], in [14] and in experiment [15] was inactive. Also, the result in [16] was inactive.
Turning to `Fc1ccc(-n2cc(CNCCc3cccnc3)c(-c3ccccc3Cl)n2)cc1`, the activation in experiment [1] was 153% (active); in experiment [10], 31% (active). In addition, the result in [2], in experiment [3], in experiment [4], in [5], in experiment [6] and in experiment [7] was inactive. The outcome in experiment [8], in experiment [9], in experiment [11], in [12], in [13] and in experiment [14] was inactive. Also, the outcome in experiment [15] and in experiment [16] was inactive.

For the origin of these results see PubChem BioAssay.
